# This is a sample that favours compounds with a hit; in the whole collection about 1.3% have one here.
# Mtb hypoxia inh – PubChem AID 1159583. M. tuberculosis hypoxia-regulated fluorescent reporter, fluorescence. fluorescence inhibition, % (test concentration not listed). hit rate 0.1% among 300,000; in the data active means fluorescence inhibition mostly above about 23%, no sharp cut-off; inactive means mostly below about 17%
# VHR inh abs – VHR1 phosphatase inhibitors, primary screen, biochemical, absorbance, uHTS; Dual specificity protein phosphatase 3 (Homo sapiens), P51452; recombinant VHR phosphatase, pNPP absorbance; inhibition, % at 13.3 µM; hit rate 0.52% among 290,000; in the data active means inhibition above about 50%
# Target sequence (P51452 whole entry, looked up): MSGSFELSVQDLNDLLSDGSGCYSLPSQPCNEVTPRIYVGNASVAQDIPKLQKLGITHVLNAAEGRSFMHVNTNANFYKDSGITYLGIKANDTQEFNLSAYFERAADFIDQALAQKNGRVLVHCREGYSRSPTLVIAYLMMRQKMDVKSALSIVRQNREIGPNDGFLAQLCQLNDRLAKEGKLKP
# CCHF vOTU inh – CCHFV vOTU protease inhibitors, primary screen, biochemical, Pep-AMC substrate, fluorescence | Crimean-Congo hemorrhagic fever virus L polyprotein viral ovarian tumor (vOTU) protease … | inhibition, % at 11.5 µM | hit rate 0.55% among 370,000 | AID 651958, 2012; in the data active means inhibition above about 30%; further: 0% = vehicle wells with enzyme and 100% = no enzyme wells
# PriA SSB inh – inhibitors of Klebsiella pneumoniae PriA binding to SSB C-terminal tail, primary screen, biochemical, AlphaScreen | AlphaScreen SSBct-PriA binding, biotinylated peptide | inhibition, % at 33 µM | hit rate 0.6% among 430,000; in the data active means inhibition mostly above about 37%, no sharp cut-off; inactive means mostly below about 20%;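 further: plate controls were negative control peptide for no effect and reference peptide for full effect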
# SARS 3CLpro inh – SARS-CoV 3CLpro protease inhibitors, primary screen, biochemical, quenched FRET; Replicase polyprotein 1ab (Severe acute respiratory syndrome coronavirus), P0C6X7; hit rate 0.14% among 290,000; recombinant SARS-CoV 3CLpro, quenched FRET peptide cleavage; AID 1706, 2009; inhibition, % at 6 µM; in the data active means inhibition above about 12%
# Active calls of the source: *; i = inactive; nt = not tested or not shown; ! = not active in a repeat.
SMILES,Mtb hypoxia inh,VHR inh abs,CCHF vOTU inh,PriA SSB inh,SARS 3CLpro inh
O=S(=O)(O)c1ccc2ccc3ccccc3c2c1,nt,nt,nt,-9.0,nt
Cc1ccc(C(=O)N/N=C/c2ccc([N+](=O)[O-])s2)cc1,nt,20.0,11.6,nt,1.1
CCC(C)NC(=O)CCC(=O)OC1O[C@H]2OC3(C)CC[C@H]4[C@H](C)CCC(C1C)C24OO3 (stereo not given in full),74.1*,18.9,6.0,0.8,3.3
NS(=O)(=O)c1ccc(NC(=O)Cc2csc(NC(=O)c3ccc(=O)[nH]c3)n2)cc1,nt,nt,nt,-4.0,nt
O=[N+]([O-])c1cc(CN2CCN(Cc3ccccc3)CC2)ccc1Sc1ccc(Cl)cc1,nt,nt,nt,57.9*,nt
CN(C1CC1)S(=O)(=O)c1ccc(C(=O)Nc2nnc(-c3ccc(Br)s3)o2)cc1,nt,nt,nt,-7.0,nt
O=C(/C=C/c1ccc(Br)o1)NCc1ccccc1,20.5,7.6,4.3,-3.6,1.7
Cc1ccccc1NC(=O)CNc1ccc(Cl)c(C(F)(F)F)c1,nt,58.3*,0.4,-35.5,1.9
COc1ccc(C(N)=NOC(=O)CSc2ccccc2)cc1,nt,nt,nt,-134.7,nt
COc1ccc(CC(=O)N2CCC[C@H](Cc3nc(-c4ccccc4F)no3)C2)cc1OC,nt,nt,nt,-9.0,nt
O=C(NCCn1ccnc1-c1ncccn1)C1CC(=O)N(c2ccc(F)cc2)C1 (stereo not given),nt,nt,nt,116.0*,nt
O=C(Nc1ccc(F)c(Cl)c1)Nc1c[nH]c2ccccc12,nt,nt,nt,54.0*,nt
CC(CC(=O)Nc1ccc2c(c1)OCCO2)=NNC(=O)Cc1ccc(Cl)cc1,7.5,nt,nt,1.9,nt
NC(=O)c1ccc(N=C2C(=O)Nc3ccc([N+](=O)[O-])cc32)cc1,0.4,26.9,116.5*,5.4,3.0
Cc1ccc(N/N=C/c2cccnc2)cc1,nt,-2.7,3.9,nt,-0.5
COCCNC(=S)NNC(=O)c1ccccn1,nt,nt,nt,156.0*,nt
CC(=NN1CCCCCC1)c1c(O)n(-c2ccccc2)c(=O)[nH]c1=O,nt,nt,nt,-8.5,nt
O=C1CCSC(=N/N=C/c2ccc(Cl)cc2Cl)N1,nt,nt,nt,i,nt
O=C(Nc1ccccc1Oc1cccnc1)C1CCCN(Cc2ccccc2O)C1 (stereo not given),-6.2,5.7,9.2,-2.8,4.3
Cc1cc(NC(=O)c2ccc(F)cc2)n(-c2nc3c(cnn3-c3cccc(C)c3C)c(=O)[nH]2)n1,nt,nt,nt,2.0,nt
c1ccc(CSc2nnc(-c3cccnc3)o2)cc1,39.7*,4.3,-9.3,-6.9,-5.3
Cc1cc(C)c(S(=O)(=O)Nc2cc(SCC(=O)O)c(O)c3ccccc23)cc1C,15.2,-3.8,nt,8.1,5.5
O=C(NCCn1nc(-c2ccccn2)cc1C1CC1)C1CC=CCC1 (stereo not given),nt,nt,nt,-21.0,nt
C=CCn1c(NC(=O)c2ccc(C)cc2)nc2ccccc21,-3.5,53.9*,-7.2,11.6,-0.6
CC1=CC(=O)CC(=O)N1CC(=O)Nc1nc(-c2ccccn2)cs1,nt,nt,nt,84.0*,nt
SMILES,Mtb hypoxia inh,VHR inh abs,CCHF vOTU inh,PriA SSB inh,SARS 3CLpro inh
O=C(Nc1c2c(nn1-c1ccc(F)cc1)CSC2)c1ccc(S(=O)(=O)N2CCCC2)cc1,nt,nt,nt,-2.0,nt
Cc1csc(C(=O)NCc2nn(CCN3CCCC3)c(=O)c3ccccc23)c1,nt,nt,nt,45.0*,nt
C=CCn1cccc(C(=O)Nc2ccc(N(C)C)cc2)c1=O,-6.2,56.0*,6.4,-0.9,1.4
Oc1c(Cl)cc(Cl)cc1/C=N/c1nccs1,nt,-10.4,10.4,nt,1.4
S=C1SCN(Cc2ccccn2)CN1Cc1ccco1,10.6,10.4,-11.1,48.1*,-4.0
Nc1nc(-c2ccccc2)c(-c2ccccc2)s1,nt,37.9,4.8,13.9,0.2
O=C(Nc1cnoc1)c1ccc(Cl)s1,nt,nt,nt,-6.0,nt
N#CC(C#N)=C(/C=C/c1cccs1)C1CC1,nt,nt,nt,42.0*,nt
CCCn1nc(-c2cccs2)c2sc(N3CCOCC3)nc2c1=O,nt,nt,nt,-18.0,nt
O=C(NC[C@H]1CCCN1c1ccccc1)c1cccc(Cl)c1,nt,nt,nt,21.0,nt

# Compound activity from PubChem.
